# Measurements from PubChem BioAssay AID488969 (Vanderbilt High Throughput Screening Facility, 2010).
# The full ranking holds about 110,000 compounds; the median of “z-score” is about -0.1, and the highest 2% start at about 2. Only a selection was taken, and the highest values are over-represented in it overall. Activity calls are given as the source filed them.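 Rule for the calls: active = z-score in the third read window above 3 or below -3; inactive = the rest.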
# Biological target: Metabotropic glutamate receptor 8 (Rattus norvegicus) (UniProt P70579)
# Sequence (P70579 whole entry, looked up): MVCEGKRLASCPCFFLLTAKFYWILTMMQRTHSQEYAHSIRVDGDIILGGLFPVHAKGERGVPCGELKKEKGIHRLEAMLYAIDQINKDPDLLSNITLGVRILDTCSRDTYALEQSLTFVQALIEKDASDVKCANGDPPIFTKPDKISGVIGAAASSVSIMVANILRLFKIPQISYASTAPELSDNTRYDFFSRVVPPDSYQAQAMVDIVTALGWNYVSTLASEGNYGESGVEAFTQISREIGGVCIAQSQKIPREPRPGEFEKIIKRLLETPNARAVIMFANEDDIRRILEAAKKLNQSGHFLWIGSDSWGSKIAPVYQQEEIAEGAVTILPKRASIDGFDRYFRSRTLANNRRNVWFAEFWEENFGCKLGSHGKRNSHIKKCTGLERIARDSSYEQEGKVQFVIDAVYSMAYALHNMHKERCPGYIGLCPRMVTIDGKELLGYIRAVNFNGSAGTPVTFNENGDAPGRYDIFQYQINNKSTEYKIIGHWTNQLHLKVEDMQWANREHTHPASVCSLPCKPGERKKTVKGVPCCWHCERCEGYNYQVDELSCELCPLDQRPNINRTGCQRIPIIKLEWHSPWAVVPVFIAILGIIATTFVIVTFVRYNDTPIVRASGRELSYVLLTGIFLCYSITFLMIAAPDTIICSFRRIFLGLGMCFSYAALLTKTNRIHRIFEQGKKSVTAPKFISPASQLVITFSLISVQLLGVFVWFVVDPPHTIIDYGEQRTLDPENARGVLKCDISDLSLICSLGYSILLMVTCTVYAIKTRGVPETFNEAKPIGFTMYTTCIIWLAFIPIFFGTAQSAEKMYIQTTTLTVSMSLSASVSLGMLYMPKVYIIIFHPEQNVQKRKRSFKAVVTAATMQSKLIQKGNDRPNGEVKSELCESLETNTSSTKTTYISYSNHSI
# Assay: mGluR8 Gi/Go-coupled signaling modulation – cell-based, rat, thallium flux, HTS, primary screen (AID 488969)
# Settings: HEK293 rat mGluR8, GIRK (G protein-gated inwardly rectifying potassium channel) thallium flux, FluoZin2; at 10 µM; stronger effect = higher value; submaximal glutamate (EC20) added with thallium
row,Structure (SMILES),z-score
1,Cc1nn2c(NCCCN(C)C)c3c(nc2c1-c1ccccc1)CCC3,3.36 (active)
2,CC1CCCC(C)N1c1nnc(NC(=O)c2cc(-c3ccc(Br)cc3)on2)s1 (centres undefined),2.04
3,Cc1ccc(Cl)c(NC(=S)N(CCCN2CCOCC2)Cc2ccco2)c1,-0.227
4,O=C(NC(=S)Nc1ccc(Br)cn1)c1cncc(Br)c1,0.371
5,O=C(Cc1cccs1)NCc1cccnc1,0.742
6,Cn1cccc1CNC1CCCC1,-1.43
7,COc1ccc(Cl)c(N2CCN(CCCNC(=O)Nc3ccc(C)cc3)CC2)c1,2.3
8,CC1CC(C)CN(CCOCCSc2ccccc2)C1 (centres undefined),0.729
9,COc1ccc(NC(=O)CSc2nc3ncccc3[nH]2)cc1OC,-0.426
10,O=C(NC(=S)Nc1nc(-c2ccccc2)cs1)c1cccs1,1.03
11,Cc1ccc(C)c(N2CCN(C(=O)c3csc(C)c3C)CC2)c1,0.0161
12,CCN(CC)c1ccc2cc(-c3nnc(-c4ccc(Br)cc4)o3)c(=O)oc2c1,-4 (active)
13,Cn1c(NC(=O)c2ccco2)cc(=O)n(C)c1=O,-0.188
14,O=C(NCc1ccco1)c1cc(-c2cccc(Cl)c2)on1,0.0775
15,Oc1ccc(/C=N/NC(=S)NCc2ccco2)cc1,0.806
16,COc1ccc2c(C(=O)CN3CC(C)OC(C)C3)c[nH]c2c1 (centres undefined),-0.0527
17,O=C(COc1ccc(Cl)cc1Cl)NC(=S)N1CCCc2ccccc21,13.2 (active)
18,O=C(CSCc1cccc(Br)c1)N=Nc1c(O)[nH]c2ccccc12,-0.113
19,Cc1ccc(CNC(=O)C2C3C=CC4(CN(Cc5cccnc5)C(=O)C24)O3)cc1 (centres undefined),-0.0986
20,CCOc1ccccc1Oc1c(C)oc2c(CN3CCN(CCO)CC3)c(O)ccc2c1=O,-0.395
21,COc1ccc2nc(N3C(=O)CC(Cc4ccc(Cl)cc4)C3=O)sc2c1 (centres undefined),-0.21
22,NC(=O)C1(NC(=O)[C@@H]2CC3(CC(c4cccc(NC(=O)[C@@H]5CCC(=O)N5)c4)=NO3)CN2C(=O)Cc2ccc(C(F)(F)F)cc2)CC1 (some centres undefined),-0.279

row,Structure (SMILES),z-score
1,O=C1CC(c2ccc(S(=O)(=O)Nc3cc(C(F)(F)F)cc(C(F)(F)F)c3)cc2)CN1 (centres undefined),0.112
2,COc1ccc(C2/C(=C(/O)c3ccccc3)C(=O)C(=O)N2CCO)cc1 (centres undefined),-0.0153
3,COc1cccc(-c2nnc(NC(=O)C3CCCCC3)o2)c1,-0.375
4,CCc1ccc(Nc2nnc(SCn3nnc4ccccc4c3=O)s2)cc1,-0.292
5,Cc1ccc(NC(=O)NC(=S)NC(=O)c2ccccc2)cc1,1.68
6,CN(CCC#N)C(=S)Nc1ccc(Oc2ccccc2)cc1,-0.139
7,O=C1CC(c2ccncc2)c2cc3c(cc2N1)OCCO3 (centres undefined),7.59 (active)
8,O=C(NCC1CCCO1)c1ccc(CS(=O)(=O)c2c(Cl)cccc2Cl)o1 (centres undefined),-0.0453
9,O=C(NCc1ccc(F)cc1)c1cc(S(=O)(=O)N2CCOCC2)ccc1F,0.0221
10,CCN1C(=O)/C(=C2/Sc3ccc(OC)cc3N2C)SC1=Nc1ccc(C(C)=O)cc1,-0.0997
11,CC(C)NC(=O)c1nc2ccccc2s1,3.05 (active)
12,Cn1c(SCC(=O)N2c3ccccc3CCc3ccccc32)nnc1-c1cc2ccccc2cc1O,-0.13
13,Fc1cccc(F)c1CSc1nc2ccccc2[nH]1,-0.786
14,O=C(COC(=O)C1CC2C=CC1C2)Nc1ccc2c(c1)OC(F)(F)O2 (centres undefined),4.04 (active)
15,CC1(C)N=C(N)N=C(N)N1c1ccc(F)cc1F,-0.421
16,CCOC(=O)c1cc(NC(=O)N(C(C)C)C(C)C)c(C)nc1C,0.0304
17,C=CCc1ccccc1OCC(O)CN1CCN(c2ccccc2F)CC1 (centres undefined),0.0351
18,CC(C)Cn1c(=O)c(C(=O)N/N=C/c2cccc(F)c2)c(O)c2ccccc21,0.163
19,O=C(Nc1ccccc1C(=O)N/N=C/c1ccco1)c1ccccc1Cl,0.924
20,COc1ccc(C(C(=O)NC2CCCCC2)N(CC2CCCO2)C(=O)C2COc3ccccc3O2)cc1OC (centres undefined),-0.167
21,Cc1cccc(-c2nc(=S)c3c(o2)CCCC3)c1,0.856
22,Cn1c(C(=O)NCCCN2CCN(c3ccccc3F)CC2)cc2c(=O)[nH]c3ccccc3c21,-0.0771

row,Structure (SMILES),z-score
1,Cc1cccc(OCCn2c(=S)[nH]c3ccccc32)c1,2.83
2,Cn1c(C(=O)NCCCN2CCOCC2)cc2c(=O)n(C)c3ccccc3c21,0.0335
3,O=C(O)[C@H]1CCCC[C@H]1C(=O)NCCc1ccccc1,0.402
4,COc1ccc(CCN(Cc2cccs2)S(=O)(=O)c2ccc(S(=O)(=O)N3CCC(C)CC3)cc2)cc1OC,-0.101
5,O=C(NC(=S)Nc1nc2ccccc2s1)c1cccs1,11.7 (active)
6,CCCCNc1c2c(nc3c(-c4ccccc4)c(C)nn13)CCC2,-0.294
7,COc1ccc(/C=C/C(=O)Oc2ccc(/C=N\NC(=O)c3ccc(F)cc3)cc2)cc1,0.18
8,CC(=O)/C(=N\Nc1cccc(Cl)c1)Sc1cccc2cccnc12,0.635
9,c1ccc(Cc2nnc(-c3ccccc3)o2)cc1,10.4 (active)
10,N#CC(c1cccc(Cl)c1)c1ccc2c(C(F)(F)F)cc(C(F)(F)F)nc2n1 (centres undefined),10.5 (active)
11,N#CCSc1nc(Nc2ccc3c(c2)OCO3)c2ccccc2n1,-0.556
12,CC(C)(C)C1CC=C2C(C#N)=C(N)C(C#N)(C#N)C(c3cccs3)C2C1 (centres undefined),0.0392
13,CC1Cc2ccccc2N1C(=S)Nc1ccc(S(N)(=O)=O)cc1 (centres undefined),0.0257
14,Cc1c(NC(=O)CSc2ncn[nH]2)c(=O)n(-c2ccccc2)n1C,0.565
15,Cc1ccc(C)c(NC(=O)CCC(=O)NNC(=O)c2cccc([N+](=O)[O-])c2)c1,0.265
16,CCOc1ccc(OCCSc2nc3ccccc3c(=O)[nH]2)cc1,-0.398
17,CC(C)n1cc(NC(=O)c2cc(-c3ccccc3)on2)cn1,16.8 (active)
18,COc1ccc2occ(C(=O)c3ccc(N=C(C)N(C)C)cc3)c2c1,3.46 (active)
19,O=C(NC(=S)Nc1nc2c(s1)CCCC2)c1ccc(C(=O)c2ccccc2)cc1,2.41
20,Cc1oc(-c2cccc(Cl)c2)nc1CN1CCC(C(=O)NCC2CCCO2)CC1 (centres undefined),-0.375
21,COc1cc(/C=N/NC(=O)C(Cc2c[nH]c3ccccc23)NC(=O)OCc2ccccc2)cc([N+](=O)[O-])c1O (centres undefined),-0.505
22,Nc1ccc(Sc2cnn(-c3ccccc3)c(=O)c2Cl)cc1,-2.01

row,Structure (SMILES),z-score
1,Oc1[nH]c2ccccc2c1N=Nc1nc2ccccc2s1,2.12
2,O=[N+]([O-])c1ccc(NC(=S)NCCc2ccc(F)cc2)cc1,1.65
3,CC(C)CCn1c(Oc2ccccc2Cl)nc2c1c(=O)n(C)c(=O)n2C,-0.1
4,CC(C)n1c2ccccc2c2nc3ccccc3nc21,-0.47
5,Cc1nn2c(CN(C(=O)COc3ccccc3)c3ccccc3)nnc2c2ccccc12,-0.835
6,CC(C)(C)NC(=O)C(c1ccc(F)cc1)N(Cc1ccco1)C(=O)Cn1nnc(-c2cccs2)n1 (centres undefined),-0.585
7,Cc1nnc(SCc2ccc(F)cc2Cl)s1,-0.295
8,O=C(Nc1ccccc1F)c1ccc(-n2cncn2)nc1,-0.0684
9,Cc1ccc(-n2c(SCC(N)=O)nnc2-c2ccccn2)cc1C,0.0328
10,Cc1ccc(NC(=O)/C(C#N)=C/c2cc(C)n(-c3ccc(N4CCOCC4)c([N+](=O)[O-])c3)c2C)c(C)c1,-0.136
11,O=S(=O)(c1cccc(NC(=S)N2CCN(c3ccccc3)CC2)c1)C(F)F,-0.245
12,O=C(Cc1csc(-c2ccccc2)n1)NCc1ccc(F)cc1,-0.252
13,COc1ccc(NC(=O)CN2C(=O)C(C)Oc3ccccc32)cc1 (centres undefined),-0.12
14,O=C(Nc1ccccc1N1CCN(c2ccc(F)cc2)CC1)C12CC3CC(CC(C3)C1)C2,-1.97
15,O=C(CSc1nc2ccccc2[nH]1)NC1CCCc2ccccc21 (centres undefined),2.41
16,Cc1ccc(-n2nnnc2SCC(=O)NCCC2=CCCCC2)c(C)c1,0.08
17,Cn1nc(C(F)(F)F)c2cc(NC(=O)OCc3ccc(F)cc3)sc21,9.32 (active)
18,Nc1[nH]ncc1N=Nc1ccc(Cl)cc1,-0.104
19,S=c1[nH]nc(-c2ccc3ccccc3n2)n1Cc1ccccc1,0.834
20,CC(C)c1ccc(S(=O)(=O)c2nnn3c2nc(N2CCCCC2)c2ccccc23)cc1,-0.645
21,CCOC(=O)C1=C(C)N=c2s/c(=C/c3ccccc3)c(=O)n2C1c1ccc(OC)c(OC)c1 (centres undefined),-0.183
22,CC(=O)c1cc2c(cc1NC(=O)CN1CCCCC1C)OCO2 (centres undefined),-0.0192

row,Structure (SMILES),z-score
1,COc1ccc(NS(=O)(=O)c2cc(NC(=O)c3ccc(C)o3)ccc2N2CCCCC2)cc1,-0.024
2,N#Cc1cc(C(=O)c2ccccc2OCC(=O)Nc2ccccc2Cl)cn(C2CCCCC2)c1=O,-0.433
3,O=C1CSC(=S)N1CC1CCCO1 (centres undefined),-0.08
4,COc1nc(C#N)c(N2CCOCC2)o1,-0.118
5,CCOC(=O)Cn1c(=N)n(CCOc2ccc(OC)cc2)c2ccccc21,2.74
6,S=C(N/N=C/c1ccccc1)N1CCOCC1,2.65
7,N#CCSCC(=O)Nc1ccc(Cl)cc1,0.285
8,CN(C)S(=O)(=O)c1ccc(S(=O)(=O)NC2CCOC(C)(C)C2)cc1 (centres undefined),-1.16
9,O=C(c1cc2cc(Br)ccc2oc1=O)N1CCCC1,0.0138
10,O=C(O)c1cccc(Nc2ncnc3c2cnn3-c2ccccc2)c1,-1.14
11,O=C(CC12CC3CC(CC(C3)C1)C2)NCC(=O)OCc1cc(=O)oc2ccc3ccccc3c12,-0.205
12,CCOC(=O)C1=C(NC(=S)NC(=O)c2ccccc2)c2ccccc2CC1C(C)C (centres undefined),3.46 (active)
13,CCN(CC)S(=O)(=O)c1cccc(C(=O)N[C@H](C(=O)Nc2nc3ccccc3s2)C(C)C)c1,0.326
14,Cc1ccnc(N(C(=O)c2cccs2)C(=O)c2cccs2)c1,-0.0449
15,COc1cccc(/C=N/NC(=O)C(=O)N2CCCC2)c1OC,-0.494
16,Nc1cc(N)nc(SCC(=O)Nc2ccccc2)n1,-0.306
17,CC1CC(Nc2cccc(O)c2)=CC(=O)O1 (centres undefined),-0.0768
18,COCCCn1c(SCC(=O)N2CCc3ccccc32)nnc1-c1ccco1,-0.129
19,O=c1cc(O)c2sc3nc(-c4ccccc4)cc(C(F)(F)F)c3c2[nH]1,-1.89
20,Cc1ccc(C(=O)N/C(=C\c2ccccc2)C(=O)OCc2ccccc2)cc1,-0.52
21,CCCS(=O)(=O)NCc1cn2c(C)csc2n1,2.02
